Experimental findings from PubChem BioAssay (NCI) are described below.

The panel holds about 79,000 compounds, 15% with a hit somewhere; the sample as a whole holds those more often. Values without a mark were called inactive. Active and inactive are the calls of the source. No stated cut-off is given here; in the data, active means growth inhibition above about 70%; inactive means the rest.

This assay in a line: NCI Yeast Anticancer Drug Screen. Data for the wt2 strain (AID 169).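 Further: 0% = growth of vehicle-treated yeast cultures.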 As to conditions: S. cerevisiae wt2 strain growth inhibition, stronger effect = higher value. On the procedure: Growth inhibition of yeast strains with defined genetic alterations is measured as a screen for potential anti-cancer activity. Selected strains with alterations in DNA damage repair or cell cycle control were exposed to compounds and growth inhibition was measured relative to vehicle treated controls. The strain used in this assay is wt2

As for `c1ccc2c(c1)sc1cc3ccncc3cc12`, the growth inhibition (at 1.2 µM) was -4%; the growth inhibition (at 3.7 µM) is -2%; the growth inhibition (at 11.0 µM) was -3%; the growth inhibition (at 33.0 µM) is 10%; the growth inhibition (at 100.0 µM) was 91% (active).
For `O=C(/C=C\c1ccc(Cl)cc1Cl)c1cccs1`, the growth inhibition (at 1.2 µM) was -5%; the growth inhibition (at 3.7 µM) is -1%; the growth inhibition (at 11.0 µM) is -3%; the growth inhibition (at 33.0 µM) is 4%; the growth inhibition (at 100.0 µM) is 7%.
Taken in the same sequence, the figures for `CC(C)C1=CC2=C[C@H](O)[C@H]3C(C)(C)CCC[C@]3(C)C2=C(O)C1=O` were 15%, 57%, 99% (active), 98% (active) and 96% (active).
Turning to `O=C1C(=O)c2ccccc2C=C1[N+](=O)[O-]`, the growth inhibition (at 1.2 µM) is 2%; the growth inhibition (at 3.7 µM) was 6%; the growth inhibition (at 11.0 µM) is 11%; the growth inhibition (at 33.0 µM) is 28%; the growth inhibition (at 100.0 µM) is 75% (active).
On to `S=C(Nc1ccc(Cl)c(Cl)c1)SCc1ccc2c(c1)OCO2`, for which the growth inhibition by setting is: (at 1.2 µM) 14%; (at 3.7 µM) 90% (active); (at 11.0 µM) 100% (active); (at 33.0 µM) 100% (active); (at 100.0 µM) 97% (active).
In the case of `Cc1nn(-c2cc(Cl)ccc2[N+](=O)[O-])c(C)c1Cl`, the growth inhibition runs as follows: (at 1.2 µM) 0%; (at 3.7 µM) -1%; (at 11.0 µM) -1%; (at 33.0 µM) -1%; (at 100.0 µM) 0%.
As for `COc1ccc(O)c(/C=N\Nc2ccccc2)c1`, the growth inhibition (at 1.2 µM) was 3%; the growth inhibition (at 3.7 µM) was 8%; the growth inhibition (at 11.0 µM) was 21%; the growth inhibition (at 33.0 µM) was 51%; the growth inhibition (at 100.0 µM) was 96% (active).
Taken in the same sequence, the figures for `CSC(=S)Nc1cccc(C)n1` were -29%, -30%, -31%, -10% and 31%.
